The structures appear in SMILES notation. Inconclusive results are not listed. The source made the active and inactive calls. Unless noted, calls come from the whole dose curve; as a rule, active = well fitted curve in either direction with a large enough effect (not every such curve was filed as active); inconclusive = small, poorly fitted or top-dose-only effect, or another doubt; inactive = flat fitted curve, though single readings scatter.

This is an account of results in PubChem BioAssay (NCATS).

For test [1], the target named is Lysosomal acid glucosylceramidase (Homo sapiens) (UniProt P04062). Kind of test: Glucocerebrosidase-p2 (AID 348; in the data active = potency below about 10 µM; note: potency is the fitted concentration of half-maximal effect). The conditions noted are these: purified GBA, blue fluorogenic substrate, 40 min. In a few lines:
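Compounds titrated from 0.6 nM upwards against 0.2 nM enzyme in pH 5.9 citric acid/KH2PO4, taurocholate, tween-20; blue fluorogenic substrate 80 uM, 40 min room temperature, stopped and read Ex 365/Em 440 for AC50.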

Test [2] is described as follows: AP1 Signaling Pathway (AID 357).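 Note: ME-180 reporter cells stimulated with EGF at its EC50 level; % is set by controls: 0 for no effect and ±100 for the full control effect.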 The conditions noted are these: ME-180 AP-1-bla reporter, EGF-induced, beta-lactamase ratio, 5 h; at 7.69 µM (top of the series) unless noted. In a few lines: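 In this screen, ME-180 cells in Opti-MEM with 0.5% dialyzed FBS received EC50 EGF and compound titrations for 5 h. AP-1 reporter beta-lactamase was detected via CCF4 ratio, giving AC50 for positive and negative modulators.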

Test [3] concerns the target Cytochrome P450 1A2 (Homo sapiens) (UniProt P05177). Kind of test: p450-cyp1a2 (AID 410; calls by dose curve; note: potency is the fitted concentration of half-maximal effect). The conditions noted are these: recombinant CYP1A2, luciferin-ME demethylation, luminescence; series mostly up to 57 µM. In a few lines: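 Human CYP1A2 (20nM) demethylated Luciferin-ME at its Km (100uM) in 100mM KPO4. After 10 min compound preincubation, NADPH regeneration ran the reaction 60 min at room temperature. Luciferin was read by luminescence, normalized to 57 uM furafylline.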

The nature of test [4]: NFAT Signaling Pathway (AID 444).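 Note: carbachol stimulus at about its EC50 of 1 µM final; % is set by controls: 0 for no effect and ±100 for the full control effect.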 The conditions noted are these: Jurkat NFAT-bla M1, carbachol, beta-lactamase ratio, 5 h; at 7.69 µM (top of the series) unless noted. In a few lines: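 Read-out: CCF4 FRET ratio (460 nm/530 nm) after 1 h RT dye loading, used for %activity and AC50 from titration series. Cells: Jurkat NFAT-β-lactamase/M1 line, treated with compound plus 1 uM carbachol for 5 h, 37 °C.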

A short description of test [5]: Stat Signaling Pathway (AID 446).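 Note: ME-180 cervical cancer cells given 40 pM IL-6 alongside compound; SIE-controlled beta-lactamase reporter measured as 460/530 nm FRET emission ratio; % is set by controls: 0 for no effect and ±100 for the full control effect.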 As to conditions: ME-180 SIE beta-lactamase reporter, IL-6 stimulated, 5 h; at 7.69 µM (top of the series) unless noted. In a few lines: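 ME-180 cells carrying a SIE-driven beta-lactamase reporter are stimulated with 40 pM IL-6 for 5 h at 37C in the presence of compound. The 460/530 nm FRET substrate ratio is read after 2.5 h at RT. Data are normalised to 300 pM IL-6 and to 125 nM JAK inhibitor controls.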

Test [6] concerns the target Glucocorticoid receptor (Homo sapiens) (UniProt P04150). Kind of test: GR-EFC Redistribution (AID 451; calls by dose curve; note: potency is the fitted concentration of half-maximal effect). The conditions noted are these: CHO-K1 GR-EFC translocation, beta-gal luminescence, 2 h. In short, it runs like this:
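Translocation of GR-ED fusion to nuclear EA restores b-gal, read by luminescence after 1 h room-temperature detection. Engineered CHO-K1 biosensor cells, 1,000/well, exposed 2 h at 37 C to titrations up to 46 uM final.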

The target in test [7] is Mitogen-activated protein kinase 10 (Mus musculus) (UniProt Q61831). Kind of test: JNK3 AlphaScreen Assay (AID 530).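 Note: kinase came from lysate of stimulated human HepG2 cells; signal reports phosphorylation of biotinylated GST-cJun 1-79 at Ser73 with 10 µM ATP; % is set by controls: 0 for no effect and ±100 for the full control effect.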 The conditions noted are these: JNK3 lysate, c-Jun phosphorylation; series mostly up to 57.1 µM. In short, it runs like this:
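Room-temperature AlphaScreen kinase assay; pre-activated HepG2 lysate as JNK3 source, biotin-GST-cJun(1-79) substrate, 10 uM ATP, compound 15 min preincubation.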

Test [8] concerns the target 3',5'-cyclic-AMP phosphodiesterase 4B (Homo sapiens) (UniProt Q07343). Kind of test: qHTS Assay for Inhibitors of PDE-IV (AID 607; active = well fitted activation curve with a large enough effect in the main read-out, with a control signal flat, not every such curve was filed as active; note: % of control where 0% means no effect). The conditions noted are these: HEK293 ACTOne CNG channel cells, membrane potential fluorescence; series mostly up to 22.9 µM. In short, it runs like this: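 HEK293 ACTOne cells with CNG channel (1000/well), endogenous PDE4; membrane potential dye, compounds up to 22.9 uM final. Fluorescence Ex 535/Em 590; RO 20-1724 (100 uM final) as reference.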
On the technique in general: In qHTS, concentration-response curves come from the screen itself.

The target in test [9] is Cytochrome P450 3A4 (Homo sapiens) (UniProt P08684). Kind of test: qHTS Assay for Inhibitors and Substrates of Cytochrome P450 3A4 (AID 884; active = well fitted curve in the direction sought with a large enough effect; an effect the other way counts as inactive or inconclusive; note: potency is the fitted concentration of half-maximal effect; nearly all actives have a fitted effect of over 50% in size). As to conditions: recombinant CYP3A4, Luciferin-PPXE luminescence; series mostly up to 57.1 µM. In a few lines:
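20 nM human CYP3A4 with 25 uM Luciferin-PPXE (at KM) in 200 mM KPO4, preincubated 10 min with compound; NADPH regeneration started a 60 min RT reaction. Luciferin detected by luminescence, normalized to 57 uM ketoconazole as full inhibition.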

For test [10] the target is unchanged. Kind of test: qHTS Assay for Activators of Cytochrome P450 3A4 (AID 885; active = well fitted curve in the direction sought with a large enough effect; an effect the other way counts as inactive or inconclusive; note: nearly all actives have a fitted effect of over 65% in size). The conditions noted are these: recombinant CYP3A4, Luciferin-PPXE luminescence, 60 min; series mostly up to 57.1 µM. In a few lines:
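Human CYP3A4 (20 nM) with Luciferin-PPXE at 25 uM (its KM) in 200 mM KPO4; 10 min compound preincubation, then NADPH regeneration and 60 min reaction at RT. Luciferin read by luminescence; normalized to 57 uM ketoconazole full inhibition.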

Test [11] deals with Cytochrome P450 2D6 (Homo sapiens) (UniProt P10635). In words: qHTS Assay for Inhibitors and Substrates of Cytochrome P450 2D6 (AID 891; active = well fitted curve in the direction sought with a large enough effect; an effect the other way counts as inactive or inconclusive; note: potency is the fitted concentration of half-maximal effect; nearly all actives have a fitted effect of over 60% in size). As to conditions: recombinant CYP2D6, luciferin-ME EGE luminescence; series mostly up to 57.1 µM. In a few lines: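 Human CYP2D6 (5 nM) with 30 uM Luciferin-ME EGE (at Km) in 100 mM KPO4, compound preincubated 10 min, then NADPH regeneration system for 60 min at room temperature. Luciferin read by luminescence; normalized to 1.43 uM quinidine.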

Test [12] concerns the target Cytochrome P450 2C19 (Homo sapiens) (UniProt P33261). Kind of test: qHTS Assay for Inhibitors and Substrates of Cytochrome P450 2C19 (AID 899; active = well fitted curve in the direction sought with a large enough effect; an effect the other way counts as inactive or inconclusive; note: potency is the fitted concentration of half-maximal effect; nearly all actives have a fitted effect of over 60% in size). The conditions noted are these: recombinant CYP2C19, luciferin-H EGE luminescence; series mostly up to 57.1 µM. In a few lines: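 Reactions contain 5nM enzyme, 10uM Luciferin-H EGE (KM) and 50mM KPO4; compound preincubates 10 min at 37C, NADPH regeneration starts turnover for 60 min. Luminescence after detection reagent gives activity.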

The nature of test [13]: qHTS Assay for Lipid Storage Modulators (AID 1519; calls by dose curve). The conditions noted are these: Drosophila S3 cells, BODIPY lipid droplet/cell ratio, laser cytometry, cells loaded with oleic acid; for activity change, negative = inhibition: at 57.5 µM (top of the series). In short, it runs like this: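 Cells seeded at 5,000 per well were treated with compounds over a concentration series and loaded with oleic acid (400 uM, as added). Lipid droplet fluorescence (488 nm excitation, 500-530 nm channel) was read by laser-scanning cytometry and normalized to 20 uM Triacsin C.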

Test [14] concerns the target Glucocorticoid receptor (Homo sapiens) (UniProt P04150). In words: GR-GFP Redistribution (AID 450;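 active = compounds whose dose series gives a full or clear partial fitted curve of increased nuclear translocation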; note: potency is the fitted concentration of half-maximal effect). The conditions noted are these: U2OS GR-GFP nuclear translocation, laser cytometry, 2 h.
A short description of test [15]: Confirmation and Secondary Assay for Modulators of Hemoglobin Beta Chain Splicing at IVS2 654 locus (AID 910; active = well fitted curve in the direction sought with a large enough effect; an effect the other way counts as inactive or inconclusive;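 note: HeLa cells stably carrying EGFP split by mutant beta-globin IVS2-654 intron; per-well total GFP intensity by laser scanning cytometry after 2-day treatment; % of control where 0% means no effect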). The conditions noted are these: HeLa EGFP-654 splicing reporter, GFP fluorescence, 48 h; series mostly up to 38.3 µM. In a few lines:
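Readout: per-well total peak green fluorescence (488 nm ex, 500–520 nm em) from objects 5–250 µm, reflecting correct splicing of an EGFP-654 reporter. Compounds were applied for 2 days at 37 °C to overnight-plated HeLa EGFP-654 cells; controls were DMSO and 500 nM IVS2-654 PNA.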

A short description of test [16]: qHTS Assay for Identification of Small Molecule Agonists for Hypoxia Response Element Signaling Pathway (AID 914; active = well fitted activation curve with a large enough effect in the signal ratio, with a control signal flat, not every such curve was filed as active; the % refers to the signal ratio; note: potency is the fitted concentration of half-maximal effect). As to conditions: ME-180 (cervical carcinoma) HRE-bla reporter, beta-lactamase ratio, CoCl2, 17 h; activation: stronger effect = higher value. In a few lines: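 Cells were plated overnight, pin-dosed with compound in a titration series, co-stimulated with EC50 CoCl2 and incubated 17 hours at 37 degrees Celsius. CCF4 substrate was then loaded, and AC50 values came from the 460nm/530nm ratio.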

Test [17] in a line: Confirmation and Secondary Assay for Modulators of Hemoglobin Beta Chain Splicing at IVS2 705 locus (AID 930; active = well fitted curve in the direction sought with a large enough effect; an effect the other way counts as inactive or inconclusive;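 note: HeLa cells stably expressing the EGFP-705 splicing reporter; % of control where 0% means no effect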). The conditions noted are these: HeLa EGFP-705 splicing reporter, GFP fluorescence, 48 h; series mostly up to 38.3 µM. In a few lines: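 Splice-correction reporter: EGFP cDNA split by beta-globin intron 2 bearing the 705 mutation, stably in HeLa. Compound incubation 2 days, 37C; fluorescent objects 5-250 µm summed per well.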

Test [18] concerns the target Ubiquitin carboxyl-terminal hydrolase 1 (Homo sapiens) (UniProt O94782). Kind of test: Inhibitors of USP1/UAF1: Pilot qHTS (AID 504865; active = well fitted curve in the direction sought with a large enough effect; an effect the other way counts as inactive or inconclusive;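 note: rhodamine fluorescence freed from ubiquitin-rhodamine substrate followed over time; top concentration of the series differs between compounds; % is set by controls: 0 for no effect and ±100 for the full control effect; nearly all actives have a fitted effect of over 35% in size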). As to conditions: purified USP1/UAF1, Ub-rhodamine cleavage fluorescence; series mostly up to 54.9 µM. In a few lines:
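Enzyme-free wells gave the negative control, while test wells held 1nM USP1/UAF1 preincubated with compound for 15 min at room temperature. Ub-Rho at 150nM final started the reaction, and fluorescence at 480/540 nm was recorded kinetically.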

[19] abbreviates: measured here: cell count channel max response.
[20] abbreviates: measured here: lipid channel max response.

Chain of Cytochrome P450 1A2 (Homo sapiens) (P05177 whole entry, looked up): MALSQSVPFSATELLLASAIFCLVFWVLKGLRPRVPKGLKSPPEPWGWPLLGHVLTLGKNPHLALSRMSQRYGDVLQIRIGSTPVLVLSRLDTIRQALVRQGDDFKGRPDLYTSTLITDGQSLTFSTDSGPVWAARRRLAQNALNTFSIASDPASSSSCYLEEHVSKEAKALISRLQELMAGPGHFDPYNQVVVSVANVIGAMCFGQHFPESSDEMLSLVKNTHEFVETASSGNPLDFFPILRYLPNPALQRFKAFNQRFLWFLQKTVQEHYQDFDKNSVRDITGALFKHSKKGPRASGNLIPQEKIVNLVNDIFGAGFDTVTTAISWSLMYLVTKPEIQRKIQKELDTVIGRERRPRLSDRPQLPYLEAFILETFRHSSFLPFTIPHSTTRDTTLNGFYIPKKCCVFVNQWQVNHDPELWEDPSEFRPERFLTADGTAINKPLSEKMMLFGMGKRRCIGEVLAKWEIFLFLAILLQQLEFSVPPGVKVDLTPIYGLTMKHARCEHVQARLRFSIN
Chain of 3',5'-cyclic-AMP phosphodiesterase 4B (Homo sapiens) (Q07343 whole entry, looked up): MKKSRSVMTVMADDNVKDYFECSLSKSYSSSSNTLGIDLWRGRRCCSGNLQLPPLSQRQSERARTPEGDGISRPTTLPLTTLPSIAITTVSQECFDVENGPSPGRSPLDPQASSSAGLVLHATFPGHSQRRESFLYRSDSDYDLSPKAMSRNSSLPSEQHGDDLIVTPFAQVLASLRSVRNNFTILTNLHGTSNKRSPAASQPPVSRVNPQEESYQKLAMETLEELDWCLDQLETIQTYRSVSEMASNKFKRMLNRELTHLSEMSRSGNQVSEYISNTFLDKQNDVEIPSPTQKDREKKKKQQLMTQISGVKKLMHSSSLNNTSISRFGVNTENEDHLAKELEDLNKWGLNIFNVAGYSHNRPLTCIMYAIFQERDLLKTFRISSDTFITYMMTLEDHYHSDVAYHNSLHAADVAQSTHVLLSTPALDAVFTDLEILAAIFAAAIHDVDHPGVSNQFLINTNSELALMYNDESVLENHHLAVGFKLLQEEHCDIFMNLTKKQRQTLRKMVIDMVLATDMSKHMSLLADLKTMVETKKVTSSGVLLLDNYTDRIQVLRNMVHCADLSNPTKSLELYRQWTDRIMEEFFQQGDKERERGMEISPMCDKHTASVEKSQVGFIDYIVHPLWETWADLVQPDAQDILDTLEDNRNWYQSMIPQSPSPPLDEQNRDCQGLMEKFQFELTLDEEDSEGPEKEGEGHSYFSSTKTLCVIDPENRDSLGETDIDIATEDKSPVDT
Chain of Lysosomal acid glucosylceramidase (Homo sapiens) (P04062 whole entry, looked up): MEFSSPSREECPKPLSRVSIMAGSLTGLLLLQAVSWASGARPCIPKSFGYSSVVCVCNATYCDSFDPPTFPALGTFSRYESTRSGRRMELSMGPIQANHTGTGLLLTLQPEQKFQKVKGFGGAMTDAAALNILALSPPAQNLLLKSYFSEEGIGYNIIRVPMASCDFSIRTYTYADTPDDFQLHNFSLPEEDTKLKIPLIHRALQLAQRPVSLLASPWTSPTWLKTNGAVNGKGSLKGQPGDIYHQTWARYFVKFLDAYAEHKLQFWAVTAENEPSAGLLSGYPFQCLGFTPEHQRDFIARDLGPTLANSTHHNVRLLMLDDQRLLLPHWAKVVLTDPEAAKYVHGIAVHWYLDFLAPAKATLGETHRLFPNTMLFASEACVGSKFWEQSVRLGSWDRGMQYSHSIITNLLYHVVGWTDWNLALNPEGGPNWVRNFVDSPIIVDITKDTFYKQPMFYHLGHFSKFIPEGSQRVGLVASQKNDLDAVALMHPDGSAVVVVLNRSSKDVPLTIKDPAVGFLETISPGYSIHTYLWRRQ
Chain of Cytochrome P450 3A4 (Homo sapiens) (P08684 whole entry, looked up): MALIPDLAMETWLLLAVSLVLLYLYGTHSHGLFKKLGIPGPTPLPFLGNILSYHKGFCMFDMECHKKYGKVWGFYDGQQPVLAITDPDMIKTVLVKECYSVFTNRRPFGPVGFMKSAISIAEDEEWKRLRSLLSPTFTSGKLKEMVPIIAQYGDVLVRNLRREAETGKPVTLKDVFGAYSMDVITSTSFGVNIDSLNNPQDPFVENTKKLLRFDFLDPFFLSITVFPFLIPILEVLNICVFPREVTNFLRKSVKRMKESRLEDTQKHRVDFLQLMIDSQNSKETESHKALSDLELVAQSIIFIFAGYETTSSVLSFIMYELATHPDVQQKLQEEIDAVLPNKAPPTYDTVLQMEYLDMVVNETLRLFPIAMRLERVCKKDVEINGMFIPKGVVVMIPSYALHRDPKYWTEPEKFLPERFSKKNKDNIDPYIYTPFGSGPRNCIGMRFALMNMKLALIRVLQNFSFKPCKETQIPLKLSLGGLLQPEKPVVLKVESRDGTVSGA
Chain of Glucocorticoid receptor (Homo sapiens) (P04150 whole entry, looked up, the tested form may be a part): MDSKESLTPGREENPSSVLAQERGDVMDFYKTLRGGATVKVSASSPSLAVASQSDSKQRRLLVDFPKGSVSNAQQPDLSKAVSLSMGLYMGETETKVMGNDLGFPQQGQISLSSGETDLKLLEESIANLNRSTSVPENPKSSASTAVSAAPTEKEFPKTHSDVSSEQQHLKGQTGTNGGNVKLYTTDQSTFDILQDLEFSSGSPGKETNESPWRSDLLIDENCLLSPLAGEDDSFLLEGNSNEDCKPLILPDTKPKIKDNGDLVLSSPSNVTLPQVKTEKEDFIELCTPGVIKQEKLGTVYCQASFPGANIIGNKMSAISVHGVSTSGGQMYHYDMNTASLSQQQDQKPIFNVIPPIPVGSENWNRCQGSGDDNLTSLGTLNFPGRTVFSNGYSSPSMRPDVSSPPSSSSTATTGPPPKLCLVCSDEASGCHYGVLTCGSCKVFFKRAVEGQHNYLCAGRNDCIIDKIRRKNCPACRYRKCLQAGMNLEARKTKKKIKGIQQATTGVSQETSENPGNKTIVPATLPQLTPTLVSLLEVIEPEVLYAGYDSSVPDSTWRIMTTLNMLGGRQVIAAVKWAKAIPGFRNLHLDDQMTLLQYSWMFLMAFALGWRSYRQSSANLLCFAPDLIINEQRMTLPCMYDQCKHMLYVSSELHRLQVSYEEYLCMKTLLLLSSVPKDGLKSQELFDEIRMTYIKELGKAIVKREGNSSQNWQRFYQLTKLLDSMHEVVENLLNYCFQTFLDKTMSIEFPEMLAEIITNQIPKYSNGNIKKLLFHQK
Chain of Ubiquitin carboxyl-terminal hydrolase 1 (Homo sapiens) (O94782 whole entry, looked up): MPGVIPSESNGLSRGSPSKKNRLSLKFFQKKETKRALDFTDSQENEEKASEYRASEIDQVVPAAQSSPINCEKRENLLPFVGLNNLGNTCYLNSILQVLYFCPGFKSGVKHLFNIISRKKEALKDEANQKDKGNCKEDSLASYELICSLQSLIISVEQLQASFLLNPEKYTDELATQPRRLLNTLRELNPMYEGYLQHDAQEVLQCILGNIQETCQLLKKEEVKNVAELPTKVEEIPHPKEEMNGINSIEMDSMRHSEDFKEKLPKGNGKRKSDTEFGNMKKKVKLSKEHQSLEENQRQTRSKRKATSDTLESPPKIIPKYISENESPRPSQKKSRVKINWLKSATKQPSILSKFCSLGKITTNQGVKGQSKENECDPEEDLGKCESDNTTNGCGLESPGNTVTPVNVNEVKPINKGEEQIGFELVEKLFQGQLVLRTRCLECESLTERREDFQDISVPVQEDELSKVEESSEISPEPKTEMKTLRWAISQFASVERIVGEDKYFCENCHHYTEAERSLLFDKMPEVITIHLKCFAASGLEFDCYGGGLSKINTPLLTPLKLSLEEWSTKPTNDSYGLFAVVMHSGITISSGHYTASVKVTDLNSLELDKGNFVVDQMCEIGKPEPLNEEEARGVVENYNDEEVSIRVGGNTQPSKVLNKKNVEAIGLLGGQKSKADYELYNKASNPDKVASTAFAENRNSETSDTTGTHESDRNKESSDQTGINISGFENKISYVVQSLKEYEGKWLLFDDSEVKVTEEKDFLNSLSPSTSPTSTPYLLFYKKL
Chain of Cytochrome P450 2C19 (Homo sapiens) (P33261 whole entry, looked up): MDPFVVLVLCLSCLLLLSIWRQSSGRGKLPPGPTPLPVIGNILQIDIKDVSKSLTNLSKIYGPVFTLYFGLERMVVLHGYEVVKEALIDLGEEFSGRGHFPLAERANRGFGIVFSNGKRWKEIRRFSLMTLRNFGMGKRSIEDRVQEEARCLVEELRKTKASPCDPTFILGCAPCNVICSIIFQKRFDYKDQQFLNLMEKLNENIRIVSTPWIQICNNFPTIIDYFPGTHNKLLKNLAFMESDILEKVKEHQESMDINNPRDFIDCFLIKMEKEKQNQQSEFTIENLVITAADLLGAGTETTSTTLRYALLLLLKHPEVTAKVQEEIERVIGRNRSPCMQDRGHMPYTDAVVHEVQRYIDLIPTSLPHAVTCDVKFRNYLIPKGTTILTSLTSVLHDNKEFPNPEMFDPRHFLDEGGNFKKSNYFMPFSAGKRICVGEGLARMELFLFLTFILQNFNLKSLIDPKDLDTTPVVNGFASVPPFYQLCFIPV
Chain of Cytochrome P450 2D6 (Homo sapiens) (P10635 whole entry, looked up): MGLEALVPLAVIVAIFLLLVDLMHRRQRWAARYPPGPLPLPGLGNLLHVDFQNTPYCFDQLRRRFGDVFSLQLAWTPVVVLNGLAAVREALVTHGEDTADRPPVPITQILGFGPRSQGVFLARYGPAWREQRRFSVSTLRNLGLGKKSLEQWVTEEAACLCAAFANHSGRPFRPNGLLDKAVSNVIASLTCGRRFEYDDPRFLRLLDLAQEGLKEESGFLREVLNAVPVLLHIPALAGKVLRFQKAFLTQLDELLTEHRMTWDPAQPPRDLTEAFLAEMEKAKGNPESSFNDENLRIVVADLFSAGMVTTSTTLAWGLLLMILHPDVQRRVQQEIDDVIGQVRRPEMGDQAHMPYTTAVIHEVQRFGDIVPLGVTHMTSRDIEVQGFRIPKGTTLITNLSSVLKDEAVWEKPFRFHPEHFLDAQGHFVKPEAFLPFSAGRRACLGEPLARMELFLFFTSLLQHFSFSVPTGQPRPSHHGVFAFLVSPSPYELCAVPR

With `O=S(=O)(c1ccccc1)N1CCC[C@@]2(CCN(Cc3nccs3)C2)C1`, the Potency was > 11.4 µM (inactive) in test [1]; 15.8 µM (active) in test [3]; > 46 µM (inactive) in test [6]; 3.16 µM (active) in test [9]; 2.51 µM (active) in test [11]; 7.94 µM (active) in test [12]. Also, the activity change, negative = inhibition in [2] is -10.5% (inactive); in test [4], -1.46% (inactive); in test [13], 0.281% (inactive). In addition, the activity, negative = inhibition in test [5] was -1.53% (inactive). The Potency entry in test [7], in [8] and in [10] was “inactive” in each case. The max response worked out at 10.8% in test [13] (setting [19]) and 15.6% in [13] (setting [20]).
With `COc1cccc(Nc2ncc3nc(C)c(=O)n(CCC#N)c3n2)c1`, the Potency in test [1] is > 11.4 µM (inactive); in test [3], 1.26 µM (active); in test [6], > 46 µM (inactive). The activity change, negative = inhibition in test [2] was -18.4% (inactive); in test [4] it was 4.34% (inactive); in test [13], -10.8% (inactive). The activity, negative = inhibition in test [5] is -8.39% (inactive). The Potency entry in [7], in [8] and in test [10] was “inactive” in each case. Further, the figures for the max response in [13] (setting [19]) and in [13] (setting [20]) were -22.6% and -28.8%, respectively.
On to `c1ccc(-c2ccc(N3CC[C@@]4(CCCNC4)C3)cc2)cc1`, for which the Potency is > 11.4 µM (inactive) in test [1], 12.6 µM (active) in test [3] and > 46 µM (inactive) in test [6]. For the same molecule, the results for the activity change, negative = inhibition in [2], in test [4] and in test [13] were 16.6% (inactive), 10.5% (inactive) and 4.33% (inactive), respectively. Also, the Potency result in test [7] and in [8] was “inactive” in each case. Further, the max response came out at 9.08% in test [13] (setting [19]) and 15.2% in test [13] (setting [20]).
`O=C(c1cc(C(F)(F)F)cc(C(F)(F)F)c1)N1CCC[C@@]2(CCN(c3ccncc3)C2)C1`: the Potency is > 11.4 µM (inactive) in test [1], > 46 µM (inactive) in test [6] and 6.31 µM (active) in [9]. Moreover, the activity change, negative = inhibition in [2] is 6.68% (inactive); in [13], 1.83% (inactive). Also, the Potency result in test [3], in [7], in [8] and in test [10] was “inactive” each time. Besides, the activity, negative = inhibition in test [5] was 1.59% (inactive). Further, the max response is -11% in [13] (setting [19]) and -5.86% in test [13] (setting [20]).
In the case of `O=C(Nc1cccc(F)c1)N1CCCC2(CCN(C(=O)c3cc(C(F)(F)F)cc(C(F)(F)F)c3)CC2)C1`, the Potency in test [1] is > 11.4 µM (inactive); in [3] it was 12.6 µM (active). The activity change, negative = inhibition in test [2] is -25.5% (inactive); in [4], 23.3% (inactive); in [13], 0.997% (inactive). Moreover, the activity, negative = inhibition in test [5] was -17.6% (inactive). Also, the Potency result in test [7] and in [10] was “inactive” throughout. In addition, the max response in test [13] (setting [19]) came out at 12.9%; in [13] (setting [20]), 17.1%.
For the molecule `CN(C)C(=O)c1ccc(-c2nc(NCc3cccnc3)c3ccccc3n2)cc1`, the Potency in test [1] was > 11.4 µM (inactive); in [3], 10 µM (active); in test [14], > 46 µM (inactive); in [6] it was > 46 µM (inactive); in test [16] it was 3.16 µM (active). The activity change, negative = inhibition in test [4] was 9.73% (inactive); in test [13], 8.76% (inactive). For the same molecule, the Potency result in test [7], in test [8], in test [10], in test [15] and in [18] was “inactive” each time. Also, in test [17], the outcome was inactive. Moreover, the figures for the max response in test [13] (setting [19]) and in test [13] (setting [20]) were 17% and 24.6%, respectively.
